From PubChem BioAssay
Hits are enriched below; roughly 1.1% of the tested compounds scored in any of these assays.
DTT redox prof = compounds producing H2O2 with reducing agent – biochemical, NIH compound library profiling, artefact control for MLSCN library redox annotation, primary screen. DTT-dependent redox cycling H2O2, phenol red/HRP absorbance; 100% = 100 µM peroxide control, 0% = buffer. activation, % at 10 µM. hit rate 0.03% among 200,000. AID 878, 2007;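 active = activation of at least 50% relative to the plate's high and low controls in the primary single-dose screen; inactive = activation below 50%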;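 also: compound incubated with DTT at 0.8 mM final as the reducing agent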
S1P3 antag = S1P3 receptor antagonists, primary screen, cell-based | CHO S1P3 NFAT-BLA reporter, FRET fluorescence, antagonist mode | inhibition, % at 4.98 µM | hit rate 0.27% among 170,000;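 active = inhibition above the plate cutoff, the mean inhibition of test wells on that plate plus 3 SD, cut at about 28% in these data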;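 also: cells challenged with S1P at its EC80 of 0.8 µM; blue over green emission ratio from cleaved BLA substrate after 4 h stimulation; 0% = S1P-stimulated wells and 100% = unstimulated DMSO-only wells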
S1P4 ag = S1P4 receptor agonists, primary screen, cell-based | Sphingosine 1-phosphate receptor 4 (Homo sapiens), O95977 | S1P4-expressing cell line, agonist reporter assay | activation, % at 4.98 µM | hit rate 0.35% among 220,000 | AID 1509, 2009; in the data active = activation above about 11%;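 also: 0% = DMSO vehicle and 100% = reference agonist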
Target sequence (O95977 whole entry, looked up): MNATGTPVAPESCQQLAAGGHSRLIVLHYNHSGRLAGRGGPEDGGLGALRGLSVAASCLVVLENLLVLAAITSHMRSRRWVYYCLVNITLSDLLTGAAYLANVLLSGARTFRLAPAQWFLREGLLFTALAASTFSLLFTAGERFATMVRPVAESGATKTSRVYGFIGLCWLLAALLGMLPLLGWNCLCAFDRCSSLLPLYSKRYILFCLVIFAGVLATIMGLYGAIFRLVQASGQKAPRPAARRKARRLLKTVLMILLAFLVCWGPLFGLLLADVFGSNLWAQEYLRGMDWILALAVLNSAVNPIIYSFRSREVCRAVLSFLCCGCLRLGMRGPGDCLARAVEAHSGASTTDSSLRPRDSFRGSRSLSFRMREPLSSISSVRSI
p97 ATPase inh = inhibitors of human p97 ATPase, primary screen, biochemical. hit rate 0.42% among 220,000. recombinant p97 ATPase, Kinase-Glo ATP luminescence, 3 h. inhibition, % at 8 µM. Transitional endoplasmic reticulum ATPase (Homo sapiens), P55072. AID 1481, 2009; in the data active = inhibition above about 15%;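 also: 0% = DMSO vehicle and 100% = wells lacking enzyme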
S1P4 antagonist = S1P4 receptor antagonists, primary screen, cell-based; inhibition, % at 4.98 µM; S1P4-expressing cells, antagonist mode, reporter read-out; Sphingosine 1-phosphate receptor 4 (Homo sapiens), O95977; hit rate 0.26% among 220,000; in the data active = inhibition above about 29%;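 also: 0% = wells stimulated with agonist and 100% = vehicle wells without agonist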
SUMO HTRF inh = inhibitors of in vitro SUMOylation cascade, primary screen, biochemical, HTRF, uHTS. SUMO-conjugating enzyme UBC9 (Homo sapiens), P63279. HTRF SUMOylation assay, SAE1/SAE2 + UBC9. inhibition, % at 35 µM. hit rate 0.36% among 290,000. AID 2006, 2009; in the data active = inhibition above about 50%, passing the limit was not always enough
Target sequence (P63279 whole entry, looked up): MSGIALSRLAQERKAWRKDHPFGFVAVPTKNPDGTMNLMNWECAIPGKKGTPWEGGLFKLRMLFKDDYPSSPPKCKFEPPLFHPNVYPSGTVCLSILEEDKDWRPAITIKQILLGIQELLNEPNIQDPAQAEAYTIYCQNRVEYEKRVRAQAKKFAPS
S1P4 antag conf = S1P4 receptor antagonists, human, confirmation, cell-based | AID 1524, 2009 | S1P4-expressing cell line, antagonist mode, reporter read-out | shares compounds with S1P4 antagonist | inhibition, % at 4.98 µM | hit rate 71% among 520; in the data active = inhibition above about 30%
S1P1 antag = S1P1 receptor antagonists, human, counter-screen for S1P4 antagonist project, cell-based. shares compounds with S1P4 antagonist. inhibition, % at 4.98 µM. cell-based S1P1 antagonist counterscreen, inhibition. hit rate 37% among 520; in the data active = inhibition above about 40%;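 also: receptor stimulated with S1P near its EC80; 0% = agonist stimulated wells and 100% = vehicle only wells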
Starred values were filed as active, the others as inactive; · = no result shown; ! = not confirmed by another sample.

SMILES	DTT redox prof	S1P3 antag	S1P4 ag	p97 ATPase inh	S1P4 antagonist	SUMO HTRF inh	S1P4 antag conf	S1P1 antag
CC(C)(C)c1ccc(-n2nc(C#N)c(Cl)cc2=O)cc1	-2	-5	-6	1	110*	12	120*	49*
Cc1ccc(S(=O)(=O)N(C)C)cc1NC(=O)COC(=O)Cc1n[nH]c(=O)c2ccccc12	·	·	·	·	·	0	·	·
CCC(C)(C)NC(=O)Cc1ccc(Cl)cc1	-2	-33	0	1	-27	0	·	·
CSc1nc(SCCO)c2sc3nc(-c4ccco4)c4c(c3c2n1)CC(C)(C)OC4	-1	·	3	7	3	39	·	·
CCc1nnc(N/N=C/c2ccccc2F)n1N	-2	-9	0	6	93*	-5	-15	-10
CCCN(CCC)CC(O)Cn1cc(/C=C/C(=O)c2cccs2)c2ccccc21 (configuration not stated)	3	8	2	0	34*	0	59*	74*
Cc1cc(C)nc(S/C=C/C(=O)c2ccccc2F)n1	·	-2	-1	-10	43*	17	78*	-1
N#CC(C#N)=C1C=CC=CN1/C(=C\c1ccco1)C(=O)c1ccccc1	0	-7	-1	7	66*	-1	116*	119*
O=C1C2C3C=CC(CC3)C2C(=O)N1c1ccccc1[N+](=O)[O-] (configuration not stated)	-2	-24	0	-7	9	-1	·	·
Clc1ccccc1/C=N/NC1=Nc2cccc3cccc1c23	2	23	0	6	-8	19	·	·
O=C(CSc1nnc(-c2ccccn2)n1Cc1ccccc1)NC1CCCC1	3	-8	-2	7	-5	18	·	·
O=C(Cn1c(=O)oc2ccccc21)N1CCOCC1	1	-3	1	1	8	7	·	·
O=C(Nc1ccc([N+](=O)[O-])cc1)N1CCCCC1	-2	-10	1	1	-16	12	·	·
CSc1ccccc1NC(=O)C(=O)c1c[nH]c2ccccc12	1	-18	6	5	45*	-3	5	47*
CCS(=O)(=O)Nc1c(C(=O)OC)[nH]c2ccccc12	-1	8	2	7	4	6	·	·
N#C/C(=C\c1ccc2c(c1)OCO2)C(N)=S	·	-14	0	12	2	12	·	·
COc1cccc(OCC(=O)NNC(=O)C(=O)Nc2cccc(C)c2)c1	·	·	·	·	·	6	·	·
COc1cc(NC(=O)Cn2ccsc2=N)cc(OC)c1	·	5	0	-3	12	13	·	·
CCOC(=O)N1C/C(=C\c2ccccc2)C(=O)/C(=C/c2ccccc2)C1	·	17	-1	3	43*	6	116*	-24
CC1(C)CC(NC(=O)c2sc3cc(Cl)ccc3c2Cl)CC(C)(C)N1	0	-1	1	-3	16	11	·	·
CCCc1nn(C)c2c(=O)[nH]c(-c3cc(S(=O)(=O)Nc4ccc(NC(C)=O)cc4)ccc3OCC)nc12	·	-19	0	3	9	15	·	·
CCc1ccccc1NC(=O)CN(C)C(=O)Cn1ncc(Cl)c(Cl)c1=O	0	1	2	1	38*	6	107*	57*
CCOC(=O)c1cc2sc(C)cc2n1CC(=O)Nc1cccc(C)c1C	1	-2	3	-1	-17	10	·	·
O=C(COc1ccccc1C(=O)Nc1ccccc1)c1ccc(Br)cc1	0	0	-1	1	-1	-10	·	·
CCC(C)C(=O)N1CCc2cc(-c3csc(N)n3)ccc21 (configuration not stated)	-1	-2	-1	-3	41*	23	5	52*
SMILES	DTT redox prof	S1P3 antag	S1P4 ag	p97 ATPase inh	S1P4 antagonist	SUMO HTRF inh	S1P4 antag conf	S1P1 antag
Cc1ccc(C(=O)NC(=C(Cl)Cl)S(=O)(=O)c2ccc(C)cc2)cc1	0	-9	1	11	-15	12	·	·
CC(C)N(C(=O)COC(=O)c1ccccc1C(=O)c1ccc(Cl)c([N+](=O)[O-])c1)C(C)C	0	-3	-1	-1	31*	-4	60*	46*
Cc1cccc2cc3c(nc12)SC(=NCC1CCCO1)N(Cc1ccco1)C3 (configuration not stated)	1	6	2	3	56*	18	22	47*
O=c1c2ccccc2nc2n1CCC2O (configuration not stated)	0	2	0	-5	-5	1	·	·
Cc1ccc(C)c(C(=O)Cn2ncc(Cl)c(Cl)c2=O)c1	-1	·	0	-1	67*	8	116*	59*
Cn1cccc1C(=O)NC(=O)COC(=O)C12CC3CC(CC(O)(C3)C1)C2	0	·	-3	0	33*	-3	3	5
Cc1ccc(NC(=O)C2=C(c3ccccc3)S(=O)(=O)CCS2(=O)=O)cc1	0	0	-2	8	45*	18	108*	5
Cc1cc(C(=O)Cn2ncc(Cl)c(Cl)c2=O)c(C)n1CC(F)(F)F	0	0	-1	-7	90*	3	105*	65*
COc1ccc(C(=O)/C(=C\c2ccco2)N2C=CC=CC2=C(C#N)C#N)cc1	2	·	-3	5	70*	-7	117*	41*
Cc1ccc(SCC(=O)NC(=O)NCCC(C)C)c(C)c1	0	-1	3	-2	-14	2	·	·
Cc1ccc(-n2ncc(Br)c(Br)c2=O)cc1	-1	1	2	0	103*	8	117*	37
COC(=O)c1ccc(/C=N/OCC(=O)NCc2ccc(F)cc2)cc1	0	1	0	0	-4	10	·	·
Nc1nnc(SCC(=O)OCC(=O)Nc2ccc(Br)cc2F)s1	-1	-4	3	3	-28	3	·	·
CCCc1cc(=O)[nH]c(SCC(=O)N(C)CC(=O)Nc2ccccc2CC)n1	0	4	-1	-3	-8	22	·	·
N#C/C(=C\c1cn(CCOc2ccccc2)c2ccccc12)C(=O)NCc1cccs1	0	-17	2	5	-12	-8	·	·
Cc1nc2ccc(NC(=O)c3nn(CC(C)C)c(=O)c4ccccc34)cc2s1	0	-13	-2	-13	40*	-8	45*	23
COc1ccc(NC(=O)Cn2ncc(Cl)c(Cl)c2=O)cc1S(=O)(=O)N1CCOCC1	5	-8	3	6	33*	22	27	12
COc1cc(NC2CCCCC2O)c2nc(-c3ccc(Cl)cc3)ccc2c1 (configuration not stated)	·	25	0	5	30*	31	65*	62*
COCCNc1ncnc2c1cnn2-c1ccc(Cl)cc1	-1	·	0	-4	33*	14	8	20
O=C(Nc1nc2ccccc2c(=O)s1)c1ccco1	·	3	0	-4	30*	18	27	-17
